Measurements as given in PubChem BioAssay AID720580 (National Center for Advancing Translational Sciences (NCATS), 2013).
Hit rate of the full screen: of about 330,000 compounds, about 1,500 (0.45%) were called active. Where a call stands in place of a potency, no number is given. About 6% were inconclusive and are not listed. Calls come from the whole dose curve; tested in A549 cells. The full list was thinned out, with actives kept by preference.

Assay: qHTS for Stage-Specific Inhibitors of Vaccinia Orthopoxvirus: Venus Reporter Primary qHTS; note: nearly all actives have a fitted effect of over 30% in size
Details: Vaccinia virus Venus reporter expression, fluorescence; series mostly up to 36.5 µM
Potency is the fitted concentration of half-maximal effect.

Row | Compound | Potency | activity change, negative = inhibition
1 | CCC(c1nc2ccccc2[nH]1)n1c(=O)c(-c2cccs2)nc2ccccc21 (configuration not stated) | inactive | –
2 | CN1CCN(c2ccc(NC(=O)c3cc(Cl)c4c(c3)OCCO4)cc2)CC1 | inactive | –
3 | CC(C)(C)C1CCC(NC(=O)c2cnn3c2NC(=C2CC2)C=C3C(F)F)CC1 (configuration not stated) | inactive | –
4 | O=C1NC(Nc2nc3ccccc3s2)(C(F)(F)F)C(=O)N1C1CCCCC1 (configuration not stated) | 10 µM (active) | –
5 | Cc1cccc(C)c1NC(=O)C(c1cccc2ccccc12)n1c(=O)c(-c2ccco2)nc2ccccc21 (configuration not stated) | inactive | –
6 | O=C(NCc1ccccc1)C(c1ccc(F)cc1)N1CCN(C(=O)C2CCCO2)CC1 (configuration not stated) | inactive | –
7 | CC(=O)NCCNC(=O)c1cc(-c2cccc3ccccc23)nc2ccccc12 | inactive | –
8 | COC(=O)Cc1ccc(OC2(C)CCN(Cc3ccc4c(c3)OCCO4)C2)cc1 (configuration not stated) | inactive | –
9 | C/C(=N\NC(=O)Cc1ccc(Br)cc1)c1cccnc1 | inactive | –
10 | Cc1cccc(N2CCN(c3ccc(NC(=O)/C=C\C(=O)O)cc3)CC2)c1 | inactive | –
11 | O=C(Nc1ccccc1)c1ccccc1OCc1ccccc1 | inactive | –
12 | Brc1cccc[n+]1Cc1cccc(C[n+]2ccccc2Br)c1 | inactive | –
13 | O=c1c2ccccc2[nH]c(=S)n1-c1cccc(Cl)c1 | inactive | –
14 | CCC(C)(O)C(=O)OC1C(=O)OC2CC3C(C)=CC(=O)C(O)C3(C)C3C4(O)OCC23C1C(C)C4O (configuration not stated) | 0.316 µM (active) | –
15 | COC(=O)C1CCCCN1Cc1ccc2c(c1)CN(Cc1cc(OC)c3c(c1)OCO3)CCO2 (configuration not stated) | inactive | –
16 | CCCNC(=O)C1(C)CCN1C(=O)Cc1ccc(-c2ccccc2)cc1 (configuration not stated) | inactive | –
17 | CN1CCc2cc3c(cc2[C@H]1[C@@H]1OC(=O)c2c1ccc1c2OCO1)OCO3 | inactive | –
18 | CCOc1ccc(S(=O)(=O)Nc2ccc(OC)nc2)cc1 | inactive | –
19 | CN(C)c1cccc(NC(=O)c2ccc(-c3ccc(F)c(F)c3)c3ccoc23)c1 | inactive | –
20 | Cc1ccccc1Cn1c(C)c(C(=O)NCc2cccc(C(F)(F)F)c2)sc1=O | inactive | –
21 | CC(=O)Nc1cccc(-c2csc(Nc3cccc(C)n3)n2)c1 | inactive | –
22 | CC1(C)OC(=O)C2=C(C[C@@H](C3CC3)O[C@H]2CCc2cccc(Cl)c2)O1 | inactive | –
23 | COC(=O)C1(C(=O)OC)C/C=C\CN(S(=O)(=O)c2ccccc2[N+](=O)[O-])CCC1 | inactive | –
24 | Nc1nc2c(Br)ccc(Br)c2cc1C(=O)NCCc1ccccc1 | inactive | –
25 | Cc1ccc(NC(=S)NC(=O)c2ccc(-c3ccccc3)cc2)cc1 | inactive | –
26 | CC(C)Sc1nc(N)nc2c1ncn2C1OC(CO)C(O)C1O (configuration not stated) | inactive | –

Row | Compound | Potency | activity change, negative = inhibition
27 | CCOc1cc(N2CCOCC2)c(OCC)cc1NC(=O)COc1cccc2cccnc12 | 12.6 µM (active) | –
28 | O=[N+]([O-])c1ccc(/C=C/c2ccc3cccnc3c2)cc1 | inactive | –
29 | CN1CCN(c2nc3c(c(=O)[nH]c(=O)n3C)n2Cc2cccc3ccccc23)CC1 | inactive | –
30 | Nc1nc(SCc2ccc([N+](=O)[O-])cc2)c2ncn(C3OC(CO)C(O)C3O)c2n1 (configuration not stated) | inactive | –
31 | NCCCCC(C(=O)O)N(C(=O)OCc1ccccc1)C(=O)OCc1ccccc1 (configuration not stated) | inactive | –
32 | OCCCNc1nccc(-c2cc(Nc3cccc(Cl)c3)ncn2)n1 | 0.891 µM (active) | –
33 | O=C1CCN(Cc2ccc(-c3ccccc3)cc2)CCN1Cc1ccccn1 | inactive | –
34 | CCOC(=O)N(C)c1c(CC)nc2c(OCc3ccccc3C(=O)OC)cccn12 | inactive | –
35 | COc1ccc(NC(=O)c2cnc(NS(=O)(=O)c3ccccc3)nc2)cc1 | inactive | –
36 | Fc1cccc(Cc2c(-c3cccc(Cl)c3)nc3ccc(Br)cn23)c1 | inactive | –
37 | C#CCOCCOCCOCCNc1nc(N2CCN(C(=O)[C@H](C(C)C)n3cc(CCO)nn3)CC2)nc(N2CCN(C(=O)[C@H]([C@@H](C)CC)n3cc(CCCN=C(N)N)nn3)CC2)n1 | inactive | –
38 | CN[C@H]1C[C@H]2c3cc(Oc4ccccc4C)ccc3CCN2C(=O)[C@H]1[C@H](C)O | inactive | –
39 | COc1ccc2c(c1O)-c1cccc3c1[C@@H](C2)N(C)CC3 | inactive | –
40 | CCCCC(CCCC)c1ccc(C=Nc2ccc(/C=C/c3ccnc4ccccc34)cc2)cc1 | inactive | –
41 | CCOC(=O)c1cc2cc(OC)ccc2n1C1CCN(C)CC1 | inactive | –
42 | CCCCCc1c(-c2cccc(Br)c2)ncn1CCc1ccccc1OC | inactive | –
43 | O=C1NC[C@H](Cc2ccc(O)cc2)N(C[C@H]2CCCN2C[C@H](Cc2ccccc2)N2C[C@H](Cc3ccccc3)N(CCc3ccccc3)C(=O)C2=O)C1=O | inactive | –
44 | C/C(CC1CC(C)(C)OC1=O)=N/Nc1nc(-c2ccccc2)cs1 (configuration not stated) | inactive | –
45 | C#CCOCCOCCOCCNc1nc(N2CCN(C(=O)Cn3cc(CCO)nn3)CC2)nc(N2CCN(C(=O)Cn3cc(CCCN=C(N)N)nn3)CC2)n1 | inactive | –
46 | O=C(NC1CCCC1)C1c2ccccc2OCC(=O)N1Cc1ccccc1 (configuration not stated) | inactive | –
47 | CCCCNC(=O)C[C@@H]1C[C@@]2(C(=O)OCC)CCC=C2N(Cc2cccc3ccccc23)C1=O | inactive | –
48 | CCCCCc1c(Cc2ccccc2)ncn1CCc1ccccc1OC | 1.41 µM (active) | –
49 | O=C(N/N=C/c1cccc(OCc2ccccc2)c1)c1ccc(Br)o1 | inactive | –
50 | OC(Cc1ccc2ccccc2n1)c1ccc(Cl)c(Cl)c1 (configuration not stated) | inactive | –
51 | COc1ccc(CC(=O)Nc2ccc(C(=O)NC(C)(C)C)cc2)cc1 | inactive | –
52 | O=C(Nc1ccccc1)c1ccc2c(c1)OCCCO2 | inactive | –

Row | Compound | Potency | activity change, negative = inhibition
53 | Cc1ccc(C)c(-n2c(SCC(=O)O)nc3sc4c(c3c2=O)CCCC4)c1 | inactive | –
54 | Cc1cc(Br)cn2c(Cc3ccsc3)c(-c3ccc(C#N)cc3)nc12 | inactive | –
55 | CC=CCn1c(SCCCc2ccccc2)nc2c1c(=O)[nH]c(=O)n2C | inactive | –
56 | CN(C(=N)N)c1ccc(/C=C2\C=Cc3ccccc32)cc1 | inactive | –
57 | CCN(CC)c1ccc(/C=C/c2c(C)cnc3ccc(C)cc23)cc1 | inactive | –
58 | Cn1c(Nc2cccc(Cl)c2)nc2ccccc21 | inactive | –
59 | Brc1ccc2nc(-c3ccccc3)c(Cc3ccccc3)n2c1 | inactive | –
60 | Cc1[nH]c(=O)c(C(=O)/C=C/c2ccccc2)c2c1CCCC2 | 6.31 µM (active) | –
61 | CNC(=O)C(NC(=O)c1ccccc1)=C(C)C | inactive | –
62 | CC(C)C[C@@H]1Cc2[nH][nH]c(=O)c2[C@H](CCc2ccccc2)O1 | inactive | –
63 | COc1ccc(-c2nc3ccc(Br)cn3c2Cc2ccc(C)cc2)cc1OC | inactive | –
64 | O=Cc1cn(-c2ccccc2)nc1-c1ccccn1 | inactive | –
65 | Cc1[nH]n(-c2cccc(Cl)c2)c(=O)c1-c1ccc(Cl)cc1 | 28.2 µM (active) | –
66 | CC(=CCOc1ccc2ccc(=O)oc2c1)C1=CC(=O)C(C)(C)O1 | 3.55 µM (active) | –
67 | Cc1ccccc1-c1csc(C(O)c2cccc(Cl)c2)n1 (configuration not stated) | inactive | –
68 | C#CCOCCOCCOCCNc1nc(N2CCN(C(=O)CCCCCCCCCCNC(=O)[C@H]([C@@H](C)CC)n3cc(CCCCN=C(N)N)nn3)CC2)nc(N2CCN(C(=O)CCCCCCCCCCNC(=O)[C@H](CO)n3cc(CCCSC)nn3)CC2)n1 | 15.8 µM (active) | –
69 | COc1ccc(CS(=O)/C(Cl)=C(/Cl)C(=O)Nc2ccc(OC)nc2)cc1 (configuration not stated) | 5.62 µM (active) | –
70 | C#CCOCCOCCOCCNc1nc(N2CCN(C(=O)[C@H](CCCCN)n3cc(CCC(=O)O)nn3)CC2)nc(N2CCN(C(=O)[C@H](CCCCN)n3cc(CC(C)O)nn3)CC2)n1 (some centres not stated) | inactive | –
71 | COc1ccc(C(=O)C(OP(=O)(OC)OC)c2ccccc2OC)cc1 (configuration not stated) | inactive | –
72 | C=CCC[C@H](Cc1ccc(F)cc1)C(=O)OC[C@@H](NC(=O)[C@@H](CC=C)CC(=O)N[C@H](CO)Cc1ccccc1)C(C)(C)C | 11.2 µM (active) | –
73 | O=C(Nc1ccc(Cl)c(C(F)(F)F)c1)C1Cc2c(-c3ccccc3Oc3ccccc3)ccnc2O1 (configuration not stated) | inactive | –
74 | COc1cc(CNc2ncnc3c2ncn3[C@H]2CN(Cc3cccs3)C[C@@H](CO)O2)cc(OC)c1OC | inactive | –
75 | O=C(CSc1nc2ccccc2[nH]1)Nc1nc(-c2ccccc2)c(-c2ccccc2)o1 | inactive | –
76 | NC(c1csc(NC(=O)Nc2cccc(C(F)(F)F)c2)n1)C1CCCCC1 (configuration not stated) | 10 µM (active) | –
77 | CCOc1cc(N2CCOCC2)c(OCC)cc1NC(=O)COc1cccc(Cl)c1 | inactive | –
78 | O=S1(=O)CC(N2CCN(c3ccccn3)CC2)CN1Cc1ccc(F)cc1 (configuration not stated) | inactive | –

Row | Compound | Potency | activity change, negative = inhibition
79 | Cc1ccc(-c2nc3c(Cl)cc(C(F)(F)F)cn3c2Cc2cccc(Cl)c2)cc1 | inactive | –
80 | CCOC(=O)C1=CC[C@@H](c2ccccc2)N(S(=O)(=O)c2ccc(C)cc2)[C@H]1c1ccc(CC)cc1 | inactive | –
81 | Cn1c(=O)[nH]c(=O)c2c1nc(N1CCN(CCO)CC1)n2CCSc1nc2ccccc2s1 | inactive | –
82 | CCc1nc2c(OCc3ccc(F)c(F)c3)cccn2c1N(C)C(=O)c1ccco1 | inactive | –
83 | COc1cccc(C(O)c2nc(-c3ccc(C)c(C)c3)cs2)c1 (configuration not stated) | inactive | –
84 | CC(=O)c1cccc(-c2cnc3c(NC=O)cc(-c4ccc(N(C)C)cc4)cn23)c1 | inactive | –
85 | Cc1c(Cl)c([N+](=O)[O-])nn1Cc1ccc(C(=O)N/N=C\c2cc(Cl)ccc2O)o1 | 5.62 µM (active) | –
86 | COc1ccc(S(=O)(=O)N[C@@H]2C=C[C@@H](CC(=O)N3CCc4ccccc4C3)O[C@@H]2CO)cc1 | inactive | –
87 | COC(=O)c1ccc(COc2ccc(/C=N/NC(=O)C(=O)Nc3ccc(OC)cc3)cc2OC)o1 | – | 4.27% [at 7.34 µM] (inactive)
88 | COc1ccccc1Cc1c(-c2ccc(Cl)cc2)nc2ccc(Cl)cn12 | inactive | –
89 | COc1cccc(/C=C2\SC(=S)N(CCCC(=O)N3CCOCC3)C2=O)c1 | 12.6 µM (active) | –
90 | COc1ccc(-c2nn(-c3ccccc3)cc2/C=N/Nc2ccccn2)cc1OC | 14.1 µM (active) | –
91 | CCOc1cc(N2CCOCC2)c(OCC)cc1NC(=O)c1cc(C)nc2ccccc12 | inactive | –
92 | CCCCCNC(=O)Cc1ccc(OC)cc1 | inactive | –
93 | C#CCOCCOCCOCCNc1nc(N2CCN(C(=O)Cn3cc(CCCCN)nn3)CC2)nc(N2CCN(C(=O)[C@H](CCCCN)n3cc(CCC(=O)O)nn3)CC2)n1 | inactive | –
94 | CCCc1ccc(OCc2ccc(C(=O)N/N=C/c3cccc([N+](=O)[O-])c3)o2)c(OC)c1 | 7.08 µM (active) | –
95 | CCCC[C@@H]1CN=C(N)N1CCc1cc(C(F)(F)F)cc(C(F)(F)F)c1 | 10 µM (active) | –
96 | CC(=O)OC1C2(CC3N4C(=O)C5(CO)SSC4(CC31O)C(=O)N5C)OC(C)C(C)(C)C2=O (configuration not stated) | 3.16 µM (active) | –
97 | CCOC(=O)C1=CC[C@@H](c2ccncc2)N(S(=O)(=O)c2ccc(C)cc2)C1 | inactive | –
98 | CC(C)(C)NC(=O)C(CCc1ccccc1)n1c(=O)c(-c2ccccc2)nc2ccccc21 (configuration not stated) | inactive | –
99 | Cc1cccc(NC(=O)NC(=S)NC(=O)c2ccccc2)c1 | 10 µM (active) | –
100 | O=C(COc1ccccc1C(=O)Nc1ccccc1)Nc1cccc(F)c1 | inactive | –
101 | COc1cc(OC)c2c(-c3cccc(-c4cccc(N)c4)c3)cc(=O)oc2c1 | 12.6 µM (active) | –
102 | Cc1cccc(NC(=O)COC(=O)c2ccccc2OCc2cccc(Br)c2)c1 | inactive | –
